NPC1 promoter act: qHTS Assay for NPC1 Promoter Activators; Huh7 NPC1 promoter luciferase reporter, 24 h; Potency, µM (series often up to 9.22 µM), usual class: activators; 2.4% of 320,000 active; AID 485313, 2010; further: nearly all actives have a fitted effect of over 60% in size
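Luminescence read-out of NPC1 promoter-driven luciferase in stably transfected Huh7 cells; compounds delivered in DMSO and left 24 h at 37C, 5% CO2, qHTS titration format.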
FLuc modulator: qHTS profiling assay for firefly luciferase inhibitor/activator using purifed enzyme and Km concentrations of substrates (counterscreen for miR-21 project) | Luciferin 4-monooxygenase (Photinus pyralis), P08659 | purified FLuc, Km substrates, luminescence inhibition | Potency, µM (titrated, usually from 57.5 µM), most hits filed as inhibitors | 6.9% of 360,000 active | AID 588342, 2011; further: nearly all actives have a fitted effect of over 55% in size
Target sequence (P08659 whole entry, looked up): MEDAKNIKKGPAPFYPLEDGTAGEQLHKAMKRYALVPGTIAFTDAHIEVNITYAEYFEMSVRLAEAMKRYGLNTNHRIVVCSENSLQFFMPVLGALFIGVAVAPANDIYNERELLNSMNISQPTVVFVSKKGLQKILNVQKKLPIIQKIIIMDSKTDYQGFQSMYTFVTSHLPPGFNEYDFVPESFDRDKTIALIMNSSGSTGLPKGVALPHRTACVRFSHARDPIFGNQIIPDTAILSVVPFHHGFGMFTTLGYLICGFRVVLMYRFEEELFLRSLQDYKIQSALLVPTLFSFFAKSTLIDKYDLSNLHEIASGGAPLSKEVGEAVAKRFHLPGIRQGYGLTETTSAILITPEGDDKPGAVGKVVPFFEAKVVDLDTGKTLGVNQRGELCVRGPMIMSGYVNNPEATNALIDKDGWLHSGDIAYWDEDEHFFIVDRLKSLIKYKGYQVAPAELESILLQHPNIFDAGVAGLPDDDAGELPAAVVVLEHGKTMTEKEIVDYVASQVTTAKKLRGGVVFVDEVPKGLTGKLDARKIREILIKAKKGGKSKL
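Purified P. pyralis luciferase, 10 nM final, with Km-level 10 uM D-luciferin and 10 uM ATP in 50 mM Tris acetate pH 7.5, 10 mM Mg acetate, 0.01% Tween-20, 0.05% BSA; 6-point qHTS titration about 60 µM downward; luminescence read.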
SMN2 splice enh: qHTS Assay for Enhancers of SMN2 Splice Variant Expression; HEK293 SMN2-luciferase splicing reporter, luminescence, 30-36 h; Potency, µM (series often up to 46.1 µM), most hits filed as activators; 2.8% of 210,000 active; AID 1458, 2008; further: nearly all actives have a fitted effect of over 55% in size
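HEK293 cells carry an SMN2 minigene-luciferase reporter in which exon 7 inclusion puts luciferase in frame. Cells were seeded at 2000 cells/well, attached for 10-12 hours, then exposed to compounds for 30-36 hours at 37C before ONE-Glo luminescence.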
KinaseGlo FLuc: Counterscreen for Luciferase (Kinase-Glo TM) Inhibition; Luciferin 4-monooxygenase (Photuris pensylvanica), Q27757; Kinase-Glo luciferase, ATP luminescence, 8 min; Potency, µM (series often up to 38.3 µM), usual class: inhibitors; 0.28% of 200,000 active; AID 1379, 2008; further: nearly all actives have a fitted effect of over 60% in size
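Compound is pinned into ATP-containing buffer (10 uM ATP, imidazole pH 7.2, 7 mM MgCl2). Kinase-Glo luciferase reagent is then added. Light output is recorded following an 8-min room-temperature incubation.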
ELG1 genotox: qHTS screen for small molecules that induce genotoxicity in human embryonic kidney (HEK293T) cells expressing luciferase-tagged ELG1 | HEK293T ELG1-luciferase reporter, luminescence, 16 h | Potency, µM (top dose mostly 46 µM), most hits filed as activators | 1.3% of 330,000 active | AID 504466, 2011; further: nearly all actives have a fitted effect of over 60% in size
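Genotoxicity was scored as increased ELG1-luciferase reporter signal, measured by ONE-Glo luminescence (30 min, room temperature). Compound or vehicle exposure of the HEK293T reporter cells lasted 16 hr at 37°C.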
Rab9 promoter act: qHTS Assay for Rab9 Promoter Activators | 2.8% of 320,000 active | Potency, µM (series often up to 9.22 µM), actives largely listed as activators | Huh7 Rab9 promoter-luciferase reporter, luminescence, 24 h; further: nearly all actives have a fitted effect of over 60% in size
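Using Huh7 cells stably transfected with Rab9 promoter–luciferase, compounds were incubated 24 h at 37 °C, 5% CO2; luciferase luminescence was read 10 min after reagent addition.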
Numbers stand for hits; . = inactive; ? = inconclusive; / = no result given; [ ] = another dose, or the depositor's remark. A selection: hits, their analogues and other compounds. The true share with any hit is near 7.5%. The call rests on the fitted dose curve; in most records, active means well fitted curve in the direction sought with a large enough effect; inconclusive means small, poorly fitted or top-dose-only effect, or another doubt; inactive means no such curve, though single readings can be large; an effect the other way counts as inactive or inconclusive.

SMILES | NPC1 promoter act | FLuc modulator | SMN2 splice enh | KinaseGlo FLuc | ELG1 genotox | Rab9 promoter act
CCC(N=c1cc(-c2ccc(OC)c(OC)c2)oc2ccc(C)cc12)C(=O)O (stereo not given) | . | . | . | . | . | .
O=C(NCc1ccccc1OC(F)(F)F)C1CCC(=O)N(C2CC2)C1 (stereo not given) | . | . | / | / | . | .
CN(C)S(=O)(=O)c1ccc2nc(NC(=O)c3cccs3)sc2c1 | 1.41µM | 1.2µM | 11.2µM | . | 2.31µM | 0.891µM
Fc1ccc(-n2ncc3c(NC4CCCCCC4)ncnc32)cc1 | / | 4.8µM | / | / | / | /
Cc1cc2ccccc2n1CCNC(=O)C1CCCCC1 | . | . | . | . | 23µM | .
CCOC(=O)CSc1ncnc2c1cnn2-c1ccc(C)cc1 | . | ? | . | . | ? | .
CCN=c1scc(C)n1/N=C/c1ccc(O)c(O)c1O | . | 3.38µM | . | . | . | .
Cc1ccccc1NC(=O)c1ccc2nccnc2c1 | . | ? | / | / | . | .
O=C(COC(=O)C1CCN(S(=O)(=O)c2cccs2)CC1)Nc1ccc(F)cc1F | . | . | / | / | . | .
COC(=O)c1sccc1N/N=C/c1ccc(OC)c(OC)c1OC | ? | 15µM | 14µM | . | ? | ?
O=C(Nc1nccs1)c1sc2cc(Cl)ccc2c1Cl | 3.5µM | 2.7µM | ? | . | . | 4µM
Cc1csc(NC(=O)Cc2c(F)cccc2Cl)n1 | 3.55µM | ? | / | / | ? | 3.16µM
CC1CN(S(=O)(=O)c2ccccc2)C(C)N1C(=O)N1CCOCC1 (stereo not given) | . | . | / | / | . | .
COc1cc([C@@H]2Oc3cc([C@H]4Oc5cc(O)cc(O)c5C(=O)[C@H]4O)ccc3O[C@H]2CO)ccc1O | / | / | / | . | / | /
Cc1cc(C(=O)COc2cccc([N+](=O)[O-])c2)c(C)n1C1CC1 | 2.2µM | 2.4µM | / | / | ? | 3.2µM
Cc1ccc(S(=O)(=O)N2CCC(C(=O)Nc3nnc(C)s3)CC2)cc1 | . | . | / | / | . | .
CC1CN(C(=O)c2ccncc2)CC(C)O1 (stereo not given) | ? | . | . | . | . | .
Cc1cc(N)n(-c2ccc(C)c(C)c2)n1 | . | ? | / | / | ? | .
Cc1ccc2nc(NC(=O)C3CCN(S(=O)(=O)c4cc([N+](=O)[O-])ccc4Cl)CC3)sc2c1 | . | ? | . | . | . | .
CC1CN(C(=O)c2cn3ccccc3n2)CC(C)O1 (stereo not given) | . | 12µM | . | . | . | .
COc1cc(C2NC(=O)N(C)C3=C2C(=O)N(c2ccccc2)C3)ccc1O (stereo not given) | / | . | . | / | / | /
O=C(Cn1cc(C(=O)c2ccccc2)c(=O)c2cc3c(cc21)OCCO3)Nc1ccc(F)c(F)c1 | / | . | . | / | / | /
CC(C)(C)OC(=O)C[C@H]1C/C=C\C[C@H](CC(=O)N(CCO)Cc2ccccc2)C(=O)N[C@@H](Cc2ccccc2)COC1=O | / | / | / | / | . | /
N#CC1(c2nc3ccccc3[nH]2)CC1c1ccc2c(c1)OCO2 (stereo not given) | . | 19µM | . | . | . | .
COc1cccc(CNC(=O)CCc2c(C)c3cc4c(C)coc4c(C)c3oc2=O)c1 | / | . | . | / | / | /
SMILES | NPC1 promoter act | FLuc modulator | SMN2 splice enh | KinaseGlo FLuc | ELG1 genotox | Rab9 promoter act
N#Cc1ccccc1Cn1c(=O)n(CCCC(=O)NCc2ccccc2Cl)c(=O)c2ccccc21 | / | . | . | / | / | /
COc1ccc(NC(=O)C2=Cc3cccc(OC)c3OC2)cc1 | 2.8µM | 5.4µM | 13µM | . | ? | 2.5µM
COC(=O)N/N=C/c1cc(C)n(-c2ccc(Br)cc2)c1C | . | ? | / | / | . | .
COc1cc(/C=C/C(=O)c2ccc(NS(=O)(=O)c3ccc(C)cc3)cc2)cc(OC)c1O | . | . | . | . | . | .
CCOC(=O)N1N=C(c2ccccc2)CC1(O)C(F)(F)F (stereo not given) | 3.5µM | 13µM | ? | . | ? | 2.2µM
CCc1ccc(C(=O)/C=C2\Sc3ccccc3NC2=O)cc1 | . | 13µM | / | . | . | .
O=C1C2C3C=CC(C3)C2C(=O)N1c1ccc2c(c1)OCO2 (stereo not given) | . | . | / | . | . | .
Cc1c(CC(=O)NCC(=O)O)c(=O)oc2cc3occ(-c4ccccc4)c3cc12 | . | 24µM | / | / | . | .
COc1ccc(C(=O)CNc2ccc(C)cc2C)cc1 | . | 12µM | / | / | . | .
